Measured values reported in publication PMC7862700, “An all-to-all approach to the identification of sequence-specific readers for epigenetic DNA modifications on cytosine”.

What was measured:
Test in all cases: DAPPL (digital affinity profiling via proximity ligation, sequencing); 10 mM Tris-HCl pH 7.5, 50 mM NaCl, 1 mM DTT, 4% glycerol, room temperature, 30 min; GST-TFs on glutathione beads, 16-mer random dsDNA library, 0.1% formaldehyde crosslink after washing; high values mean tight binding
[1] = biological target: T1, FEV (Homo sapiens, UniProt Q99581 1-238); settings: protein: recombinant; tags: N-terminal GST; dsDNA, one strand shown
T1 sequence: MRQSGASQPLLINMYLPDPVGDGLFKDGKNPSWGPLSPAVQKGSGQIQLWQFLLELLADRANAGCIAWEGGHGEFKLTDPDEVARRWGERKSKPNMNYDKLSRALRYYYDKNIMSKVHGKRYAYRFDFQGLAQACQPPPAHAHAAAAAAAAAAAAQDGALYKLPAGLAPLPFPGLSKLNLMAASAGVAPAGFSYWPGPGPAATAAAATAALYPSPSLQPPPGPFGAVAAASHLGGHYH
Procedure, shortened: (§1)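 Binding signal is each hexamer's read frequency for a factor divided by its frequency in the tag-only sample. The factors were GST-fused human transcription factors from yeast, captured on glutathione beads, DNA-barcoded and pooled with that sample. Pools were incubated with 200 nmole of a random double-stranded 16-mer DNA library in Tris/NaCl/DTT/glycerol buffer at room temperature for 30 min, then washed, crosslinked with 0.1% formaldehyde, proximity-ligated with BsaI/T4 ligase (1 h, 37 °C), PCR-amplified and sequenced on an Illumina NextSeq500.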

[2] = biological target: ETV5 (Homo sapiens, UniProt P41161 1-510); settings: protein: recombinant; tags: N-terminal GST; dsDNA, one strand shown
Procedure, shortened: as §1

[3] = biological target: HSF1 (Homo sapiens, UniProt Q00613 1-529); settings: protein: recombinant; tags: N-terminal GST; chain copies: 3; dsDNA, one strand shown
Procedure, shortened: as §1

[4] = biological target: ELF4 (Homo sapiens, UniProt Q99607 1-663); settings: protein: recombinant; tags: N-terminal GST; dsDNA, one strand shown
Procedure, shortened: as §1

[5] = biological target: T2, ELK4 (Homo sapiens, UniProt P28324-2 1-405); settings: protein: recombinant; tags: N-terminal GST; dsDNA, one strand shown
T2 sequence: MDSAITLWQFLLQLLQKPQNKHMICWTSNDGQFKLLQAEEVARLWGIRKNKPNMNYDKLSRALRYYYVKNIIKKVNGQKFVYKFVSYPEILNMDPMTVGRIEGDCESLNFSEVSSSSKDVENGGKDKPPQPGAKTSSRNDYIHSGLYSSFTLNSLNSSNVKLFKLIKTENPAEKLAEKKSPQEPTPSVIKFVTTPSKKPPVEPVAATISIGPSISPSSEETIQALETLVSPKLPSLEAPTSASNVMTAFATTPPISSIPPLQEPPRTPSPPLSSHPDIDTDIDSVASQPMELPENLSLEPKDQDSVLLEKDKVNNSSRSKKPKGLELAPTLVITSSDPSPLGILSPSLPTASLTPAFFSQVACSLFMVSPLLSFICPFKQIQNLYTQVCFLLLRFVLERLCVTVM
Procedure, shortened: as §1

[6] = biological target: T3, ETV2 (Homo sapiens, UniProt O00321 1-342); settings: protein: recombinant; tags: N-terminal GST; dsDNA, one strand shown
T3 sequence: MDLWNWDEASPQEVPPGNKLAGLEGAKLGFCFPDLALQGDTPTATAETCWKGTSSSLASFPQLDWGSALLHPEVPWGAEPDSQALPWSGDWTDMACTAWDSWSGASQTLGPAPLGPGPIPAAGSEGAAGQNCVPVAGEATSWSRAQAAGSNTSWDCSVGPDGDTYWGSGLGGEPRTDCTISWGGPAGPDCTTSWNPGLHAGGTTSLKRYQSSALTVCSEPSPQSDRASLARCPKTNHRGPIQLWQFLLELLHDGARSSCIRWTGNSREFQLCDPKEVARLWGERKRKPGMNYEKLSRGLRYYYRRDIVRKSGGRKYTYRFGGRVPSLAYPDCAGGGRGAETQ
Procedure, shortened: as §1

[7] = biological target: T4, ELF3 (Homo sapiens, UniProt P78545 1-371); settings: protein: recombinant; tags: N-terminal GST; dsDNA, one strand shown
T4 sequence: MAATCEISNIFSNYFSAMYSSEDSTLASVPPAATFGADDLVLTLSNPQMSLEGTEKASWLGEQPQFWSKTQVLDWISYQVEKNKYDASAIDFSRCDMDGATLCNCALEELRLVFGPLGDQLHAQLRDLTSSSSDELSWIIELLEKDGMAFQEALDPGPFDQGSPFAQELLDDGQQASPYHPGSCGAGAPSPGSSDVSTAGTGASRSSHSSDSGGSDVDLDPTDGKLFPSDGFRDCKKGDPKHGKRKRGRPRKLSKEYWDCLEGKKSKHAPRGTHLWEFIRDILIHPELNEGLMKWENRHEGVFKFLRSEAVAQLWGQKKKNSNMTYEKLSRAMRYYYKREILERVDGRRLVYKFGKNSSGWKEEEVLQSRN
Procedure, shortened: as §1

[8] = biological target: CRX (Homo sapiens, UniProt O43186 1-299); settings: protein: recombinant; tags: N-terminal GST; dsDNA, one strand shown
Procedure, shortened: as §1

[9] = biological target: ETV1 (Homo sapiens, UniProt P50549 1-477); settings: protein: recombinant; tags: N-terminal GST; dsDNA, one strand shown
Procedure, shortened: as §1

[10] = biological target: T5, ERF (Homo sapiens, UniProt P50548 1-548); settings: protein: recombinant; tags: N-terminal GST; dsDNA, one strand shown
T5 sequence: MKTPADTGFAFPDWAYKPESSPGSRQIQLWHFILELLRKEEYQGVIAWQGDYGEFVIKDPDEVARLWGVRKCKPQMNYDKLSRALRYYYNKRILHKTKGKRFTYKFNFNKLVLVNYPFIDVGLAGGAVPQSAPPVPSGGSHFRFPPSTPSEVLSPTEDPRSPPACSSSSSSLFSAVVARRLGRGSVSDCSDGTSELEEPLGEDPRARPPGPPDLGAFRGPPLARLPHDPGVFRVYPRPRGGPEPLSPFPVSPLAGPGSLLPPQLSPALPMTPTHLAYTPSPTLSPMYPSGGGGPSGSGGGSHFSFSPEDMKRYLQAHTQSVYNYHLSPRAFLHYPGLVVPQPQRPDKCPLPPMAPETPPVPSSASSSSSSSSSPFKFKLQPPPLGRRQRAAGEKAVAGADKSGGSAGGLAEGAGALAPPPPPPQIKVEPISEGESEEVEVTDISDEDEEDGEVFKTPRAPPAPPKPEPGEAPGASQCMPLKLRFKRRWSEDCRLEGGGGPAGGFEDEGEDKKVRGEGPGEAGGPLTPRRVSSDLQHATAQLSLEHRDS
Procedure, shortened: as §1

[11] = biological target: T6, ETV3L (Homo sapiens, UniProt Q6ZN32 1-361); settings: protein: recombinant; tags: N-terminal GST; dsDNA, one strand shown
T6 sequence: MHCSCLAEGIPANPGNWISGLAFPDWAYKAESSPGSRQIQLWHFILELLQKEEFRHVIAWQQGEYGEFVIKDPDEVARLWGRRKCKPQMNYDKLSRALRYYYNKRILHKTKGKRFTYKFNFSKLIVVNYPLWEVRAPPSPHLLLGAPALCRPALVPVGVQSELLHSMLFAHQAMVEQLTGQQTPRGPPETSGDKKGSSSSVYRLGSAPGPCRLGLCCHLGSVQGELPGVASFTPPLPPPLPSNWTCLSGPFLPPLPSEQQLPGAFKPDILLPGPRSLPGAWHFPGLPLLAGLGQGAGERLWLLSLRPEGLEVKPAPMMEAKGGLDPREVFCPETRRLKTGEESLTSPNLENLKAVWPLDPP
Procedure, shortened: as §1

[12] = biological target: T7, ETS2 (Homo sapiens, UniProt P15036 1-469); settings: protein: recombinant; tags: N-terminal GST; dsDNA, one strand shown
T7 sequence: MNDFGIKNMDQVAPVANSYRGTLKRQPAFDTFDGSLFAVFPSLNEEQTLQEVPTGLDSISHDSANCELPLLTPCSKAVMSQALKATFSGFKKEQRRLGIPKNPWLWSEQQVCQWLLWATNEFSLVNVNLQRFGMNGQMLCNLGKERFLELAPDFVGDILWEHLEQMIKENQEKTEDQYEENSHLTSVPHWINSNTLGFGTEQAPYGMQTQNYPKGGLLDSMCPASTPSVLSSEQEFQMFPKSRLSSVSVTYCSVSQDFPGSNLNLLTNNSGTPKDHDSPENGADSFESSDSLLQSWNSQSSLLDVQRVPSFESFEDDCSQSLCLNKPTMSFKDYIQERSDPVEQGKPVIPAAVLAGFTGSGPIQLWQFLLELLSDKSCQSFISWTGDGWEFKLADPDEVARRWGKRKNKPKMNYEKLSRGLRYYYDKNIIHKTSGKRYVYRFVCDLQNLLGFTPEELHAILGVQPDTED
Procedure, shortened: as §1

[13] = biological target: T8, SPDEF (Homo sapiens, UniProt O95238 1-335); settings: protein: recombinant; tags: N-terminal GST; dsDNA, one strand shown
T8 sequence: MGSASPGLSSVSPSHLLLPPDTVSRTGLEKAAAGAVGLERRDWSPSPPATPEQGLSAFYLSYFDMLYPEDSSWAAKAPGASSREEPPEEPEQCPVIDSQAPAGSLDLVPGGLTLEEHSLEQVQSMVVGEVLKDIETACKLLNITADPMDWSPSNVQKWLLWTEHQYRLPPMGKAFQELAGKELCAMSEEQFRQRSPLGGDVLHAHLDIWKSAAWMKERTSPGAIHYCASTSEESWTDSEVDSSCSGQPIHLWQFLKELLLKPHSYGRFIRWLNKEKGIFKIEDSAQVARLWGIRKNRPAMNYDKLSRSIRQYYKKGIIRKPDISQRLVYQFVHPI
Procedure, shortened: as §1

[14] = biological target: T9, ETV7 (Homo sapiens, UniProt Q9Y603 1-341); settings: protein: recombinant; tags: N-terminal GST; dsDNA, one strand shown
T9 sequence: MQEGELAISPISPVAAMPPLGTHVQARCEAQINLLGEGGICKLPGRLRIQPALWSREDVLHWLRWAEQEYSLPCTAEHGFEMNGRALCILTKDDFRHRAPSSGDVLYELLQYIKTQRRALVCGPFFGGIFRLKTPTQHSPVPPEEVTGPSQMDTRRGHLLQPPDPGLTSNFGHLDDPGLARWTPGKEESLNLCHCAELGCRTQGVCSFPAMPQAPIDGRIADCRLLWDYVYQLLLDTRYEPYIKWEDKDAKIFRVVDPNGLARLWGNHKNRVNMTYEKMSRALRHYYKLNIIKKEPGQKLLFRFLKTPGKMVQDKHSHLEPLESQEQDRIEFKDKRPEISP
Procedure, shortened: as §1

[15] = biological target: T10, ELF5 (Homo sapiens, UniProt Q9UKW6-2 1-255); settings: protein: recombinant; tags: N-terminal GST; dsDNA, one strand shown
T10 sequence: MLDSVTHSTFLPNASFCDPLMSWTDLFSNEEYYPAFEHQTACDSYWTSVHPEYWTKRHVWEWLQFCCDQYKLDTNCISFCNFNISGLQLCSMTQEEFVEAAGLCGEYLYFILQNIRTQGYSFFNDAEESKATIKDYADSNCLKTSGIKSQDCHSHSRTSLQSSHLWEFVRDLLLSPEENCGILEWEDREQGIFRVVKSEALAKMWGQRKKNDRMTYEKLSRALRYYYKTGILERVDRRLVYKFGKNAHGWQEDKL
Procedure, shortened: as §1

[16] = biological target: T11, ETV3 (Homo sapiens, UniProt P41162-2 1-143); settings: protein: recombinant; tags: N-terminal GST; dsDNA, one strand shown
T11 sequence: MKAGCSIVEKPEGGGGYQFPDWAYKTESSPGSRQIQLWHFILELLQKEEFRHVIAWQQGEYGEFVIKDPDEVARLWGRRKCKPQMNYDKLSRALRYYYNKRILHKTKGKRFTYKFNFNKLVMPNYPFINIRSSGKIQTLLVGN
Procedure, shortened: as §1

[17] = biological target: ETV6 (Homo sapiens, UniProt P41212 1-452); settings: protein: recombinant; tags: N-terminal GST; dsDNA, one strand shown
Procedure, shortened: as §1

Sequence of ELF4 (Q99607 whole entry): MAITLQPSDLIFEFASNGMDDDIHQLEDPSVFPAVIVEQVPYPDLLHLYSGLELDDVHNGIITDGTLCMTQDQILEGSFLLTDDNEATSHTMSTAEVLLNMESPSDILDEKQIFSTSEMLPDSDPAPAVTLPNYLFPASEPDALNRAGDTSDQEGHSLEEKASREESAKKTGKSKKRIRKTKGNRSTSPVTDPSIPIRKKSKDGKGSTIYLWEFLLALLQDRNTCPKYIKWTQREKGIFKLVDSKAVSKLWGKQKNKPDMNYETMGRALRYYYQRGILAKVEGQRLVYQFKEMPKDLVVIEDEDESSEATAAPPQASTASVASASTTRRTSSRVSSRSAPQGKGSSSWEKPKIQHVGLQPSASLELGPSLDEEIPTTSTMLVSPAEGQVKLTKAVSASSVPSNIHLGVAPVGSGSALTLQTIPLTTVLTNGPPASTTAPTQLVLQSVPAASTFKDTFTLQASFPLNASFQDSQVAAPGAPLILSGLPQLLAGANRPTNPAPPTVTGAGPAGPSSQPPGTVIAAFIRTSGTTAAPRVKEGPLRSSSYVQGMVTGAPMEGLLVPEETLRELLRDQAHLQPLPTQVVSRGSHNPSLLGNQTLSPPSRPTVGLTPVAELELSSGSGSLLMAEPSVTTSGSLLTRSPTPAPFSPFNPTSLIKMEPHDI
Sequence of ETV6 (P41212 whole entry): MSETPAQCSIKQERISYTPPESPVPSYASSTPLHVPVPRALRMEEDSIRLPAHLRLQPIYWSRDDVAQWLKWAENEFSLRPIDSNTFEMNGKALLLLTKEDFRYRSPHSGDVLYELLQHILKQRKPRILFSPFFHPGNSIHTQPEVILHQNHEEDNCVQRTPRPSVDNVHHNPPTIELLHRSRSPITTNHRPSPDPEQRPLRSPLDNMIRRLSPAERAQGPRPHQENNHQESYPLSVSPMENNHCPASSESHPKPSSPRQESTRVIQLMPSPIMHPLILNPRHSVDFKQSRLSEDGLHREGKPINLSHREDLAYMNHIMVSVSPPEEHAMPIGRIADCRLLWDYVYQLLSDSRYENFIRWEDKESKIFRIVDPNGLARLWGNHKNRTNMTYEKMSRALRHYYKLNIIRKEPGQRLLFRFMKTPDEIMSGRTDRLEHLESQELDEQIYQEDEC
Sequence of ETV5 (P41161 whole entry): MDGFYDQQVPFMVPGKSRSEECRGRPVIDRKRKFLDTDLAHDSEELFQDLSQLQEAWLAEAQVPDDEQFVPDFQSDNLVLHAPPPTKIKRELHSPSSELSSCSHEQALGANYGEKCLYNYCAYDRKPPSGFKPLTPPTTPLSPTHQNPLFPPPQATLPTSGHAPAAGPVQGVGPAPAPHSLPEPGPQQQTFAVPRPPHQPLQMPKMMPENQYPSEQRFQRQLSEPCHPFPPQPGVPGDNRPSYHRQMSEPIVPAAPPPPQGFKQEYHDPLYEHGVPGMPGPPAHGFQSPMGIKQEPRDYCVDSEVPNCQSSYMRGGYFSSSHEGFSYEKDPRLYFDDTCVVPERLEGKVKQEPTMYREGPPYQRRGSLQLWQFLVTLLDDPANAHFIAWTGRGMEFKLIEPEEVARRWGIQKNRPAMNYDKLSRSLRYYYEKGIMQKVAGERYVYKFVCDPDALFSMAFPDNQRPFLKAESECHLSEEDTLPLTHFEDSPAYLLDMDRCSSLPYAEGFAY
Sequence of ETV1 (P50549 whole entry): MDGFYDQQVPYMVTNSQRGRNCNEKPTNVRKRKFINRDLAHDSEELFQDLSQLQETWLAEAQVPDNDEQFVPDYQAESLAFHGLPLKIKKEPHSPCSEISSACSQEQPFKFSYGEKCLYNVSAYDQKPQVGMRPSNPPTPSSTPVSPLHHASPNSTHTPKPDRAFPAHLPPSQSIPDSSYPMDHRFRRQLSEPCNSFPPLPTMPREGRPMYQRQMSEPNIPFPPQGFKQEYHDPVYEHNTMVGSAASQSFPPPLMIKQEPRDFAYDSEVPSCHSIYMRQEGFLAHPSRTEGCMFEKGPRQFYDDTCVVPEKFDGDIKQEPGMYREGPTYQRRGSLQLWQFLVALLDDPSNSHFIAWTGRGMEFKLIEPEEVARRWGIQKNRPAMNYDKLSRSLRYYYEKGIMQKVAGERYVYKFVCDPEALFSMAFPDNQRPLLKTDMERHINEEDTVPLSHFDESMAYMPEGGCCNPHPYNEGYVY
Sequence of HSF1 (Q00613 whole entry): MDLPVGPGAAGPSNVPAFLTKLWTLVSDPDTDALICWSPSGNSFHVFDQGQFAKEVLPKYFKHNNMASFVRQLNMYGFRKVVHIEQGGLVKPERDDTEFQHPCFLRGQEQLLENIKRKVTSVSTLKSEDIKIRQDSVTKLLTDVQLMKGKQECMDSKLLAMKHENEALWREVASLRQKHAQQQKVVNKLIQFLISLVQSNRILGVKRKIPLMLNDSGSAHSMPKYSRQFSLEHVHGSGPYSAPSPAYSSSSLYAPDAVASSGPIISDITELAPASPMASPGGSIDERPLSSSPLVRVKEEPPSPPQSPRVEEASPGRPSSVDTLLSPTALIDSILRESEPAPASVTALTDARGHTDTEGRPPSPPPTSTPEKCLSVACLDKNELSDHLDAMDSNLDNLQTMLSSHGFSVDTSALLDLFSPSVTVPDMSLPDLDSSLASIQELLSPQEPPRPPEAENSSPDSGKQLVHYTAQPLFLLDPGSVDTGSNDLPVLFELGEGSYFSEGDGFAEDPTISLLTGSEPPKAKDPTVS
Sequence of CRX (O43186 whole entry): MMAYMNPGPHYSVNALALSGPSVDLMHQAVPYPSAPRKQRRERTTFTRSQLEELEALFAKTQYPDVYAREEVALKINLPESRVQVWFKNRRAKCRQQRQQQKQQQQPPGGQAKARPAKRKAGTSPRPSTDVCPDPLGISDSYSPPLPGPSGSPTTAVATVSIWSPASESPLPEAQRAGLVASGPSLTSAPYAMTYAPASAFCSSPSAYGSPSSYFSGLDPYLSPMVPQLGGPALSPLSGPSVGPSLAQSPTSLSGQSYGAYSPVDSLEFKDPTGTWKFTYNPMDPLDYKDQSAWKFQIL

Sequence | binding signal [1] | binding signal [2] | binding signal [3] | binding signal [4] | binding signal [5] | binding signal [6] | binding signal [7] | binding signal [8] | binding signal [9] | binding signal [10] | binding signal [11] | binding signal [12] | binding signal [13] | binding signal [14] | binding signal [15] | binding signal [16] | binding signal [17]
TACATT | 1.19 fold enrichment (6-mer frequency, TF over GST control) | 1.21 fold enrichment (6-mer frequency, TF over GST control) | 1.25 fold enrichment (6-mer frequency, TF over GST control) | 1.24 fold enrichment (6-mer frequency, TF over GST control) | 1.09 fold enrichment (6-mer frequency, TF over GST control) | 1.17 fold enrichment (6-mer frequency, TF over GST control) | 1.11 fold enrichment (6-mer frequency, TF over GST control) | 1.25 fold enrichment (6-mer frequency, TF over GST control) | 1.16 fold enrichment (6-mer frequency, TF over GST control) | 1.34 fold enrichment (6-mer frequency, TF over GST control) | 1.18 fold enrichment (6-mer frequency, TF over GST control) | 1.19 fold enrichment (6-mer frequency, TF over GST control) | 1.18 fold enrichment (6-mer frequency, TF over GST control) | 1.25 fold enrichment (6-mer frequency, TF over GST control) | 1.22 fold enrichment (6-mer frequency, TF over GST control) | 1.2 fold enrichment (6-mer frequency, TF over GST control) | 1.29 fold enrichment (6-mer frequency, TF over GST control)
GTAATC | 1.1 fold enrichment (6-mer frequency, TF over GST control) | 1.22 fold enrichment (6-mer frequency, TF over GST control) | 1.92 fold enrichment (6-mer frequency, TF over GST control) | 1.14 fold enrichment (6-mer frequency, TF over GST control) | 1.16 fold enrichment (6-mer frequency, TF over GST control) | 1.11 fold enrichment (6-mer frequency, TF over GST control) | 1.21 fold enrichment (6-mer frequency, TF over GST control) | 3.14 fold enrichment (6-mer frequency, TF over GST control) | 1.02 fold enrichment (6-mer frequency, TF over GST control) | 1.08 fold enrichment (6-mer frequency, TF over GST control) | 1.12 fold enrichment (6-mer frequency, TF over GST control) | 1.16 fold enrichment (6-mer frequency, TF over GST control) | 1.12 fold enrichment (6-mer frequency, TF over GST control) | 1.17 fold enrichment (6-mer frequency, TF over GST control) | 1.18 fold enrichment (6-mer frequency, TF over GST control) | 1.1 fold enrichment (6-mer frequency, TF over GST control) | 1.2 fold enrichment (6-mer frequency, TF over GST control)
